Measurements reported in PubChem BioAssay.
Calls of active or inactive are those of the source. How the calls were made is not given here.

The compounds below were run against Pantothenate synthetase (Mycobacterium tuberculosis (strain ATCC 25618 / H37Rv)) (UniProt P9WIL5) (assay: Recombinant Mtb pantothenate synthetase (PanC) inhibitors, coupled enzyme, confirmatory (AID 375;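 further: 0% = full reaction with vehicle and 100% = no enzyme background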)). Conditions: coupled enzyme assay; at 10 µM, hits give high values.
Chain of Pantothenate synthetase (Mycobacterium tuberculosis (strain ATCC 25618 / H37Rv)) (P9WIL5 whole entry, looked up): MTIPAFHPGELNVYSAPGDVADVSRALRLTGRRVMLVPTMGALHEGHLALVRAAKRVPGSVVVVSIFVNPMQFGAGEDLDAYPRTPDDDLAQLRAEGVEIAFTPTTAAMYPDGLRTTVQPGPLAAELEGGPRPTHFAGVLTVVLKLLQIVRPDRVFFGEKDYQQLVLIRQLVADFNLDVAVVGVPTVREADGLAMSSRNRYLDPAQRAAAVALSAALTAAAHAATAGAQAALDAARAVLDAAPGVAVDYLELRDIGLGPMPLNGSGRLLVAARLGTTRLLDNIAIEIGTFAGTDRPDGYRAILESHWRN
With CCN(CC)CCCN1C(=O)C(O)=C(C(=O)c2ccco2)C1c1ccc(C)o1 (configuration not stated) the inhibition was 13% (inactive). With COc1ccc(CCNC(=O)CSc2nncn2N)cc1OC the inhibition was 5% (inactive). In the case of Cc1ncc(CSc2nc3ccccc3[nH]2)c(N)n1, the inhibition is reported as 5% (inactive). Cc1csc(NC(=O)c2ccccc2C(=O)O)n1 was tested, and the inhibition was 5% (inactive). For COc1ccccc1CNS(=O)(=O)c1cccc(S(=O)(=O)N2CCOCC2)c1, the inhibition was 0% (inactive). Cc1nn(-c2ccc(F)cc2)c2c1cc(C#N)c1nc3ccccc3n12 was tested, and the inhibition was 6% (inactive). With Cc1nnc(SCCn2c(N3CC(C)CC(C)C3)nc3c2c(=O)n(C)c(=O)n3C)s1 (configuration not stated) the inhibition was 0% (inactive). For O=C(Nc1nc(-c2ccccc2)cs1)C1CCCCN1S(=O)(=O)c1ccccc1 (configuration not stated), the inhibition was 1% (inactive). With O=S1(=O)Nc2c(ccc3cccnc23)-c2ccccc21 the inhibition was 0% (inactive). For Cc1cc(C)n(CC(=O)NC2CCCCC2)n1, the inhibition was 0% (inactive). With CN(C(=O)c1ccccn1)c1nnc(-c2ccncc2)s1 the inhibition was 0% (inactive). CCCCn1nnnc1NCc1cccs1 was tested, and the inhibition was 0% (inactive). With O=c1c2ccccc2nnn1CSc1nnc2sc3ccccc3n12 the inhibition was 0% (inactive). For O=C(O)c1c(Cl)c(Cl)c(Cl)c(Cl)c1C(=O)N1CCOCC1, the inhibition was 0% (inactive). With c1ccc(CC2CCN(C(c3cccs3)c3nnnn3C3CCCC3)CC2)cc1 (configuration not stated) the inhibition was 3% (inactive). With C[C@]12CC[C@@H]3c4ccc(O)cc4C(=O)C[C@H]3[C@@H]1CC[C@@H]2O the inhibition was 0% (inactive). For CCCC(C(=O)NCc1ccco1)N(C(=O)CNS(=O)(=O)c1ccc(Cl)cc1)C1CCCC1 (configuration not stated), the inhibition was 0% (inactive).
